Screens: PubChem BioAssay, several laboratories
Only some compounds are listed: those with a hit (about 2.5% of all), similar ones and a draw of the others.
PHOSPHO1 block = PHOSPHO1 (human) inhibition | inhibition, % at 13.3 µM | recombinant PHOSPHO1, absorbance phosphatase assay | Q8TCT1 | hit rate 1.1% among 290,000; in the data active means inhibition above about 60%
G6PDH CS = inhibits Leuconostoc G6PDH, flagging false hits in G6PDH-based assays; Purified L. mesenteroides G6PDH, diaphorase/resazurin coupled fluorescence, 45 min; inhibition, % at 5 µM; hit rate 0.12% among 200,000; AID 1020; in the data active means inhibition above about 50%
p97 ATPase inh = blocks human p97 ATPase activity; recombinant p97 ATPase, Kinase-Glo ATP luminescence, 3 h; inhibition, % at 8 µM; P55072; hit rate 0.42% among 220,000; AID 1481; in the data active means inhibition above about 15%;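 further: 0% = DMSO vehicle and 100% = wells lacking enzyme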
Target sequence (P55072 whole entry, looked up): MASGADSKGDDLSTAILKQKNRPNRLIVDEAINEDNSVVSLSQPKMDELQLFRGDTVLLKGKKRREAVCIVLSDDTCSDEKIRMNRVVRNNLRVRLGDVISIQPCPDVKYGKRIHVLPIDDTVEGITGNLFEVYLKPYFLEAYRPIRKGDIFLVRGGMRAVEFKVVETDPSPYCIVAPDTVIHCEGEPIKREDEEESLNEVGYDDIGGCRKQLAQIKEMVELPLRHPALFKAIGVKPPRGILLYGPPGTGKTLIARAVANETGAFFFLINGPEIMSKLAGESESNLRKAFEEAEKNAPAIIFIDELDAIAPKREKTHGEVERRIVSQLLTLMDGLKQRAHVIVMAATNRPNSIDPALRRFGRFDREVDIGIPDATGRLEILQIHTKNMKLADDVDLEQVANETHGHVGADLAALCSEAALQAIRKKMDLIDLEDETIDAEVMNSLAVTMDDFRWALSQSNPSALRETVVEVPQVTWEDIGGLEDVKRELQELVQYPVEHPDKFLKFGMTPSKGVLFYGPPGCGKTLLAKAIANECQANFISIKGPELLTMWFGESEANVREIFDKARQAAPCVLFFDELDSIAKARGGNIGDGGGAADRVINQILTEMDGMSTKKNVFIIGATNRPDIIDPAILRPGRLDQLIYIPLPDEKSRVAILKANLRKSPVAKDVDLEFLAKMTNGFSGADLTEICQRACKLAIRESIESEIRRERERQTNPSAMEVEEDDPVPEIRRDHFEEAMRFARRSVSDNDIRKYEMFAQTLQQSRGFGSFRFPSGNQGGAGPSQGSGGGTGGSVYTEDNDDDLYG
HDAC3 inhib = blocks human histone deacetylase 3 | O15379 | inhibition, % at 8.3 µM | hit rate 0.15% among 320,000 | recombinant HDAC3, fluorogenic peptide/trypsin coupled, fluorescence | AID 2718; in the data active means inhibition above about 26%, passing the limit was not always enough; inconclusive means no clear call, values can overlap the other calls
UBC9 SUMO inh = SUMOylation inhibition; P63279; HTRF SUMOylation assay, SAE1/SAE2 + UBC9, in vitro; inhibition, % at 35 µM; hit rate 0.36% among 290,000; in the data active means inhibition above about 50%, passing the limit was not always enough; inconclusive means no clear call, values can overlap the other calls
PfM18AAP inh-1 = blocks P. falciparum M18 aspartyl aminopeptidase; inhibition, % at 7.35 µM; hit rate 1.2% among 290,000; recombinant PfM18AAP, H-Glu-NHMec fluorogenic cleavage; AID 1822;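 active means inhibition above the campaign mean inhibition over all tested compounds plus 3 SD, cut at about 28% in these data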;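 further: 0% = plate median of test compound wells and 100% = 2 mM ZnCl2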
PfM18AAP inh-2 = confirmation of Plasmodium falciparum M18 aspartyl aminopeptidase inhibitors | shares compounds with PfM18AAP inh-1 | recombinant PfM18AAP, H-Glu-NHMec fluorogenic cleavage | inhibition, % at 7.35 µM | hit rate 28% among 2,400;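 active means mean inhibition over replicate wells above the hit cutoff set for the earlier primary screen, cut at about 29% in these data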;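 further: 0% = median of test compound wells and 100% = 2 mM ZnCl2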
CTSL1 counter = counter-screen for PFM18AAP inhibitors: confirmation of human cathepsin L inhibitors. shares compounds with PfM18AAP inh-1. inhibition, % at 5.96 µM. 2,400 tested, under 10 active. purified cathepsin L1, Z-Leu-Arg-MCA fluorescence;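 active means average inhibition across replicates above the hit cutoff set in the earlier primary screen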;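 further: 0% = median of test compound wells and 100% = Z-Phe-Ala-diazomethylketone 1 µM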
* marks the source's active call; other numbers are inactive results; i = inactive; ? = inconclusive; · = no result given.

SMILES	PHOSPHO1 block	G6PDH CS	p97 ATPase inh	HDAC3 inhib	UBC9 SUMO inh	PfM18AAP inh-1	PfM18AAP inh-2	CTSL1 counter
O=c1cc(-c2ccc(O)c(O)c2)oc2c(C3O[C@H](CO)[C@@H](O)[C@H](O)[C@H]3O)c(O)cc(O)c12 (some centres undefined)	-23	36	0	4	33	68*	45*	-1
COc1ccc(CC(=O)OCC(=O)Nc2c(C)n(C)n(-c3ccccc3)c2=O)cc1OC	·	·	·	3	·	·	·	·
COc1cc(OC)c(C(=O)NCCCN2CCOCC2)cc1OC	-1	6	6	0	12	57*	-35	-3
CC(=O)c1cnc(Oc2cc(Cl)ccc2Cl)nc1C	2	·	·	1	3	-5	·	·
O=C(O)c1cccc(NC(=S)N/N=C/c2cccc(O)c2)c1	-25	-2	6	8	-2	50*	11	5
Cc1ccc(C2C3=C(CCCC3=O)Nc3[nH]c(=S)[nH]c(=O)c32)cc1 (centres undefined)	102*	3	-3	5	11	40*	38*	4
O=C(OCC1CCCN2CCCCC12)c1ccc2c(c1)OCO2 (centres undefined)	-2	9	3	-3	18	35*	10	-8
O=C(/C=C/c1ccccc1F)c1cccc([N+](=O)[O-])c1	1	-1	7	-12	-2	34*	4	5
Cc1ccccc1CNC(=O)CCC(=O)N1CCOc2ccc(Cl)cc21	18	·	·	·	0	-4	·	·
Cc1nc2ccccn2c1-c1ccnc(=S)[nH]1	-74	·	9	4	8	37*	13	2
CCN1CCN(S(=O)(=O)c2ccc(Cl)c(C(=O)N(C)CCOc3ccc(Cl)cc3)c2)CC1	·	·	·	1	·	·	·	·
O=C(COc1ccc(F)cc1)c1c(O)cc(O)cc1O	4	·	8	0	18	33*	23	-1
CCCN(CCC)C(=O)CSc1nc2n[nH]c(C)c2c(=N)n1-c1ccc(OCC)cc1	23	10	-2	-1	2	-5	·	·
Oc1ccc(N2CCN(c3ncnc4sc5c(c34)CCC5)CC2)cc1	75*	7	0	11	36	39*	3	-1
COc1ccccc1N(C)S(=O)(=O)c1ccc(C(=O)N2CCCc3ccccc32)cc1	37	·	·	1	3	-7	·	·
S=c1nc[nH]c2c1ncn2C1CCCO1 (centres undefined)	7	·	5	12	18	5	·	·
CCOC(=O)c1sc(N)c(C(=O)Nc2ccccc2)c1C	20	8	3	1	-6	40*	5	1
CN1CCN(c2ccc(-c3cccc(NC(=O)COc4ccc(Cl)cc4Cl)c3)nn2)CC1	·	·	·	10	·	·	·	·
COc1cc(OC)c(NC(=O)CCNS(=O)(=O)c2ccc3c(c2)CC(C)N3C(C)=O)cc1Cl (centres undefined)	30	·	·	2	15	8	·	·
CN(NC(=S)Nc1ccc(OC(F)F)cc1)C(=S)Nc1ccc(OC(F)F)cc1	-20	-10	2	3	-14	-2	·	·
CCCc1cc(=O)oc2c(CN3CCOCC3)c(O)ccc12	4	1	5	i	19	0	·	·
COc1cc(SC)ccc1C(=O)N1CCN(c2ccccc2F)CC1	32	10	-4	2	1	-9	·	·
CCc1ccc(Nc2ccc3nonc3c2[N+](=O)[O-])cc1	·	·	·	4	·	·	·	·
S=C(Nc1ccc(Br)cc1Cl)Nn1cnnc1	-27	0	0	-1	3	77*	80*	2
Cc1nc(NCCc2ccc(O)cc2)c2nnn(Cc3ccccc3)c2n1	25	·	·	-5	-9	-12	·	·
SMILES	PHOSPHO1 block	G6PDH CS	p97 ATPase inh	HDAC3 inhib	UBC9 SUMO inh	PfM18AAP inh-1	PfM18AAP inh-2	CTSL1 counter
CCN1CCN(C(=S)c2ccc([N+](=O)[O-])cc2)CC1	-7	-12	3	10	-7	14	·	·
Cc1ccc(S(=O)(=O)NC(=O)Nc2ccc(N(C)C)cc2)cc1	14	·	·	5	-233	43*	-26	4
CCn1c(O)c(/C=N/n2cnnc2)sc1=S	43	0	7	6	4	59*	57*	2
O=C(COC(=O)c1ccccc1NC(=O)c1ccccc1)c1ccc([N+](=O)[O-])cc1	-3	-65	3	2	-9	40*	-19	5
CNC(=S)NNC(=O)c1ccc2c(c1)OCO2	8	1	2	-5	6	35*	22	-1
O=C(N/N=C/c1c[nH]c2ccccc12)c1ccc(O)c(O)c1	24	·	·	10	0	70*	50*	2
O=C(CNC(=O)c1ccc(Br)cc1)NCC(=O)OCC(=O)c1ccc([N+](=O)[O-])cc1	1	8	-3	-5	-6	38*	-15	-4
COc1cc(C(=S)N2CCOCC2)cc(OC)c1OC(=O)Cc1ccc(F)cc1	-10	14	2	-9	-2	36*	-8	1
O=C1CCc2ccc(NS(=O)(=O)c3ccc(F)cc3)cc2N1	5	2	5	-10	13	2	·	·
C/C(CC(=O)NCc1ccco1)=N\NC(=O)c1ccc(Cl)cc1Cl	14	·	·	-1	-18	-7	·	·
CN(C)c1ccc(N=Cc2cccn2C)cc1	32	·	·	0	-55	58*	-24	-4
Cc1cc(C)cc(C(=O)OCC(=O)Nc2ncccn2)c1	·	·	·	2	·	·	·	·
Cc1ccccc1C(=O)NNc1ccc([N+](=O)[O-])cc1	-74	6	-1	-1	14	60*	48*	2
FC(F)(F)c1ccccc1NC(=S)Nn1cnnc1	23	·	·	1	3	75*	56*	-2
CN(/N=C/c1cc([N+](=O)[O-])ccc1O)c1ccccc1	11	6	1	7	16	5	·	·
O=C(O)c1ccc(O)c(N2C(=O)Nc3ccccc3N2O)c1	0	2	3	?	38	50*	12	0
CC(=O)c1c(C)[nH]c(=S)c(C#N)c1-c1ccc(Cl)cc1	32	·	-1	-2	24	-3	·	·
CC(=O)N1CCN(C(=O)c2ccc(OC3CCN(Cc4ccccn4)CC3)cc2)CC1	52	·	·	7	-4	2	·	·
O=c1c2ccccc2sn1-c1cc(S(=O)(=O)N2CCOCC2)ccc1N1CCCC1	41	1	0	27*	-2	41*	27	-1
O=C(Cn1sc2ccccc2c1=O)NC12CC3CC(CC(C3)C1)C2	84*	-4	5	10	6	34*	21	1
Cc1ccc(OCC(=O)Nc2cccnc2Cl)cc1C	45	·	·	9	3	-1	·	·
C=CCNC(=S)NNc1nc(N2CCCC2)nc(N2CCCC2)n1	45	·	·	1	-2	54*	20	0
COc1ccc(S(=O)(=O)Oc2ccccc2C(=S)N2CCOCC2)cc1	-10	·	·	2	-3	45*	-13	4
